# Data from PubChem BioAssay (Tox21).
# “And” between values parts separate entries of the source, which are not always exact repeats. Equal entries are not always repeated. Results filed as inconclusive are left out. A call without a number means that no potency is given here. Some structures have more than one record in an assay (separate samples or runs), and their calls can disagree. The source made the active and inactive calls. Unless noted, calls come from the whole dose curve; as a rule, active = well fitted curve in the direction sought with a large enough effect in the repeat runs; inconclusive = weak or mixed curves; inactive = no such curve, though single readings can be large; an effect the other way counts as inactive or inconclusive.
# Key:
# [1] = target: Aryl hydrocarbon receptor (Homo sapiens) (UniProt P35869); assay: qHTS assay to identify small molecule that activate the aryl hydrocarbon receptor (AhR) signaling pathway (AID 743085); note: nearly all actives have a fitted effect of over 15% in size; note: potency is the fitted concentration of half-maximal effect;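 for activation: HG2L7.5c1 human HepG2 liver cells with stably integrated DRE-driven firefly reporter; series mostly up to about 70 µM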
# Chain of Aryl hydrocarbon receptor (Homo sapiens) (P35869 whole entry, looked up): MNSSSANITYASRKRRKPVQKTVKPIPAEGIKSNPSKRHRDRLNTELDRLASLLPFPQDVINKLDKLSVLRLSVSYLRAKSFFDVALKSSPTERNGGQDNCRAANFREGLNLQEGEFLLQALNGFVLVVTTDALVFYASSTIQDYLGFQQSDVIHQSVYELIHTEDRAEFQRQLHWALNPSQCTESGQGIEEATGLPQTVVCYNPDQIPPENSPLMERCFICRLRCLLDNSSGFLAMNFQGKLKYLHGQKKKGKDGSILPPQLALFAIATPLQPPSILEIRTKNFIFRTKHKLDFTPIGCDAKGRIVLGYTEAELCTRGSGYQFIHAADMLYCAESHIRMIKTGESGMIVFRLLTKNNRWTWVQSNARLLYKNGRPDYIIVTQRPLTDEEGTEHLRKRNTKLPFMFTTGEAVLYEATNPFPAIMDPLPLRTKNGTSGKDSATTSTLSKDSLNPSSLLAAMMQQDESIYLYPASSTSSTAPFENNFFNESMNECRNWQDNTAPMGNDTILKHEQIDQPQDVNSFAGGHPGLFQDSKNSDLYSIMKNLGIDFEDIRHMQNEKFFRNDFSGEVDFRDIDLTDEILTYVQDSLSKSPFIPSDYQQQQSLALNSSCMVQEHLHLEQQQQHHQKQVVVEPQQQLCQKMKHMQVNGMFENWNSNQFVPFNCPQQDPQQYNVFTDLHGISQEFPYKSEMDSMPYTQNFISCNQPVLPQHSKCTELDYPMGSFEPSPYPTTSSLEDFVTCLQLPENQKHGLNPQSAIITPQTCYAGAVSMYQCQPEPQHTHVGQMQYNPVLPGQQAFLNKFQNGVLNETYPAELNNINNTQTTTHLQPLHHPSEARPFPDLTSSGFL
# Procedure, shortened: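 HepG2 cells stably carrying a 20-DRE firefly luciferase reporter (HG2L7.5c1) treated with compound for 24 hr at 37C. Luciferase read by ONE-Glo luminescence, with CellTiter-Fluor viability read first.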
# [2] = qHTS assay to identify small molecule antagonists of the peroxisome proliferator-activated receptor gamma (PPARg) signaling pathway - cell viability counter screen (AID 743194); note: nearly all actives have a fitted effect of over 55% in size; note: potency is the fitted concentration of half-maximal effect
# Procedure, shortened: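 Viability was measured as CellTiter-Glo luminescence in GeneBLAzer PPARg UAS-bla HEK293H cells. These cells had been exposed 17 h at 37 C to compounds together with rosiglitazone at 50 nM final, with the beta-lactamase readout taken in the same wells.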
# [3] = qHTS assay for small molecule agonists of the antioxidant response element (ARE) signaling pathway - cell viability counter screen (AID 743203; calls by dose curve; note: nearly all actives have a fitted effect of over 55% in size; note: potency is the fitted concentration of half-maximal effect)
# Procedure, shortened: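 Viability counter screen: CellTiter-Glo luminescence, read after 30 min at room temperature, in ARE-bla HepG2 wells. Compound exposure lasted 16 h at 37C/5% CO2, following a 5 h pre-incubation of the cells after plating.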
# [4] = qHTS assay to identify small molecule agonists of the peroxisome proliferator-activated receptor delta (PPARd) signaling pathway - cell viability counter screen (AID 743211); note: nearly all actives have a fitted effect of over 55% in size; note: potency is the fitted concentration of half-maximal effect
# Procedure, shortened: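 PPARd-bla HEK293H cells (3000/well) were pre-incubated 5 h at 37 C, then exposed to compound for 17 h at 37 C. After 2 h with LiveBLAzer substrate, CellTiter-Glo was added to the same wells; luminescence read after 30 min at room temperature.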
# [5] = target: Peroxisome proliferator-activated receptor delta (Homo sapiens) (UniProt Q03181); assay: qHTS assay to identify small molecule agonists of the peroxisome proliferator-activated receptor delta (PPARd) signaling pathway (AID 743212; calls by dose curve;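 note: HEK293H cells with PPARd UAS beta-lactamase reporter GeneBLAzer system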)
# Chain of Peroxisome proliferator-activated receptor delta (Homo sapiens) (Q03181 whole entry, looked up): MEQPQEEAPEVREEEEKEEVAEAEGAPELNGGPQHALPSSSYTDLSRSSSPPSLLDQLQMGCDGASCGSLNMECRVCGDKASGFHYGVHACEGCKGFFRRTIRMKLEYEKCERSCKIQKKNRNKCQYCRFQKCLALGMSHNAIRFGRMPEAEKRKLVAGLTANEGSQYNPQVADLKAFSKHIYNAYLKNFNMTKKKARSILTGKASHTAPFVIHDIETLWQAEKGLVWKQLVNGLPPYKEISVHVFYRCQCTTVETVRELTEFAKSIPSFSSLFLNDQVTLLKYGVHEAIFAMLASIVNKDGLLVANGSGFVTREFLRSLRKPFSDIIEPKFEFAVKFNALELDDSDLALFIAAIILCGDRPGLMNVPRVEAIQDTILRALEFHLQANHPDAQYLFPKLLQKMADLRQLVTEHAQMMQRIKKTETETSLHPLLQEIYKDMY
# Procedure, shortened: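 Steps: seed PPARd-bla HEK293H cells; incubate 5 h, 37 C, 5% CO2; add compounds in DMSO; incubate, 37 C; add LiveBLAzer B/G FRET substrate; hold 2 h at room temperature; measure fluorescence.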
# [6] = qHTS assay to identify small molecule antagonists of the peroxisome proliferator-activated receptor delta (PPARd) signaling pathway - cell viability counter screen (AID 743213); note: nearly all actives have a fitted effect of over 50% in size; note: potency is the fitted concentration of half-maximal effect
# Procedure, shortened: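 Cytotoxicity counter screen: CellTiter-Glo luminescence read 30 min after addition, in the same wells as the reporter assay. There, PPARd UAS-bla HEK293H cells (3000/well) were treated 17 h at 37 C with compound and 300 nM L165041.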
# [7] = target: Peroxisome proliferator-activated receptor delta (Homo sapiens) (UniProt Q03181); assay: qHTS assay to identify small molecule antagonists of the peroxisome proliferator-activated receptor delta (PPARd) signaling pathway (AID 743215; active = well fitted inhibition curve with a large enough effect in the signal ratio in the repeat runs, not every such curve was filed as active; the % refers to the signal ratio;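 note: cells stimulated with agonist L165041 at 300 nM final during compound exposure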; note: potency is the fitted concentration of half-maximal effect)
# Procedure, shortened: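 Agonist L165041 (300 nM final) added with compound to PPARd-bla HEK293H UAS-bla reporter cells; 17 h incubation at 37 C. Read-out: LiveBLAzer FRET substrate, 2 h at room temperature, fluorescence intensity.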
# [8] = qHTS assay to identify small molecule agonists of the farnesoid-X-receptor (FXR) signaling pathway - cell viability counter screen (AID 743218); note: nearly all actives have a fitted effect of over 45% in size; note: potency is the fitted concentration of half-maximal effect
# Procedure, shortened: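 Viability counter screen in the same wells: CellTiter-Glo luminescence, 30 min room-temperature incubation, measured after the beta-lactamase read. Cells were GeneBLAzer FXR-UAS-bla HEK 293T, compound-treated 16 h at 37C.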
# [9] = qHTS assay to identify small molecule antagonists of the farnesoid-X-receptor (FXR) signaling pathway - cell viability counter screen (AID 743221; active = well fitted cell-killing curve with a large enough effect in the repeat runs, not every such curve was filed as active; note: nearly all actives have a fitted effect of over 50% in size; note: potency is the fitted concentration of half-maximal effect)
# Procedure, shortened: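 GeneBLAzer FXR-UAS-bla HEK 293T cells, compound plus chenodeoxycholic acid (50 uM final), 16 h at 37 C. CellTiter-Glo added to the same wells after the beta-lactamase read; luminescence read after 30 min at room temperature as viability.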
# [10] = target: Vitamin D3 receptor (Homo sapiens) (UniProt P11473); assay: qHTS assay to identify small molecule antagonists of the vitamin D receptor (VDR) signaling pathway (AID 743223; active = well fitted inhibition curve with a large enough effect in the signal ratio in the repeat runs, not every such curve was filed as active; the % refers to the signal ratio)
# Chain of Vitamin D3 receptor (Homo sapiens) (P11473 whole entry, looked up): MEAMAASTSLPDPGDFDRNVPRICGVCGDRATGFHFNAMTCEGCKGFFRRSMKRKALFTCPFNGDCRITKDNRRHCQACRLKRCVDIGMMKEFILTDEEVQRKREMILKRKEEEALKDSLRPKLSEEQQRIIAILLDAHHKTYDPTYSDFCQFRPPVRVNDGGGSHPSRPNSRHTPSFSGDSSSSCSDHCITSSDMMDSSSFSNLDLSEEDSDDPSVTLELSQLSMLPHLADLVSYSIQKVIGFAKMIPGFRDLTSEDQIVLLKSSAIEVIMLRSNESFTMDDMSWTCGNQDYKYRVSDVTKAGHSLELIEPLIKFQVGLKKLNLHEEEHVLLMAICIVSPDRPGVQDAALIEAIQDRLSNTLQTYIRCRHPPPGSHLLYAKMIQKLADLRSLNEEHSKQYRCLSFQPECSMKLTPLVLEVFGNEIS
# Procedure, shortened: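 VDR-bla cells were treated with compound plus 3 nM final 1alpha,25-dihydroxyvitamin D3 for 16 h at 37C. Beta-lactamase reporter read by B/G FRET substrate fluorescence after 2 h at room temperature. qHTS format.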
# [11] = qHTS assay to identify aromatase inhibitors - cell viability counter screen (AID 743084);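 note: cells stimulated with testosterone during compound exposure; nearly all actives have a fitted effect of over 55% in size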; note: potency is the fitted concentration of half-maximal effect
# [12] = qHTS assay to identify small molecule that activate the aryl hydrocarbon receptor (AhR) signaling pathway - cell viability counter screen (AID 743086); note: nearly all actives have a fitted effect of over 45% in size; note: potency is the fitted concentration of half-maximal effect
# Procedure, shortened: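 Cytotoxicity counter screen: CellTiter-Fluor signal (30 min, 37 C) in 4000 HepG2 cells/well carrying the DRE-luciferase reporter, following 24 h compound exposure at 37 C.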
# [13] = qHTS assay for small molecule activators of the heat shock response signaling pathway - cell viability counter screen (AID 743209); note: nearly all actives have a fitted effect of over 50% in size; note: potency is the fitted concentration of half-maximal effect
# Procedure, shortened: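 Cytotoxicity counter screen run in the same wells as the heat-shock bla reporter assay: HeLa HSE-bla cells, 5 h compound exposure at 37 C, viability read by CellTiter-Glo luminescence.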
# [14] = qHTS assay for small molecule activators of the heat shock response signaling pathway (AID 743210; active = well fitted activation curve with a large enough effect in the signal ratio in the repeat runs, with a control signal flat, not every such curve was filed as active; the % refers to the signal ratio;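 note: HeLa cells with beta-lactamase reporter driven by heat shock elements; series mostly up to about 63 µM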)
# Procedure, shortened: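 Fluorescence from a cleaved B/G FRET substrate (2.5 h, room temp) reports HSE-driven beta-lactamase in HeLa cells treated 5 h at 37 C with DMSO-dissolved compounds.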
# [15] = target: Peroxisome proliferator-activated receptor gamma (Homo sapiens) (UniProt P37231); assay: qHTS assay to identify small molecule agonists of the peroxisome proliferator-activated receptor gamma (PPARg) signaling pathway (AID 743094; active = well fitted activation curve with a large enough effect in the signal ratio in the repeat runs, not every such curve was filed as active; the % refers to the signal ratio)
# Chain of Peroxisome proliferator-activated receptor gamma (Homo sapiens) (P37231 whole entry, looked up): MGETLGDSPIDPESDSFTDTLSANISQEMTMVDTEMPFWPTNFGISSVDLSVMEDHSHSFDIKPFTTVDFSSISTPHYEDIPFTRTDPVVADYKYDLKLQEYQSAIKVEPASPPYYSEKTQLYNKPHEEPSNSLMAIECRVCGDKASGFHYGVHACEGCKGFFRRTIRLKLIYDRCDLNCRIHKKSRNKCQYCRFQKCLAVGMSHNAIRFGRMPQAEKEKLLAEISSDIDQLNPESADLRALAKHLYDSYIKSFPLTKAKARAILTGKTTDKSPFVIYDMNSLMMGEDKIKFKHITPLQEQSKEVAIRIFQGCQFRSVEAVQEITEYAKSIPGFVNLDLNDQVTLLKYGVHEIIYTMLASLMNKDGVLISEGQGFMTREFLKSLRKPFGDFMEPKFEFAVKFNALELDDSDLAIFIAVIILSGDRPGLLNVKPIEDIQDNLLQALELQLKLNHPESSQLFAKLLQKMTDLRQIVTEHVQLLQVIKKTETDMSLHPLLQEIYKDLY
# Procedure, shortened: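 Agonist activity was taken from a beta-lactamase reporter (FRET substrate, 1 h at room temperature) in HEK293H cells carrying a PPARg UAS-bla construct. Compounds in DMSO were incubated 17 h at 37C after a 5 h cell pre-incubation.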
# [16] = target: Bile acid receptor (Homo sapiens) (UniProt Q96RI1); assay: qHTS assay to identify small molecule agonists of the farnesoid-X-receptor (FXR) signaling pathway (AID 743220; active = well fitted activation curve with a large enough effect in the signal ratio in the repeat runs, not every such curve was filed as active; the % refers to the signal ratio)
# Chain of Bile acid receptor (Homo sapiens) (Q96RI1 whole entry, looked up): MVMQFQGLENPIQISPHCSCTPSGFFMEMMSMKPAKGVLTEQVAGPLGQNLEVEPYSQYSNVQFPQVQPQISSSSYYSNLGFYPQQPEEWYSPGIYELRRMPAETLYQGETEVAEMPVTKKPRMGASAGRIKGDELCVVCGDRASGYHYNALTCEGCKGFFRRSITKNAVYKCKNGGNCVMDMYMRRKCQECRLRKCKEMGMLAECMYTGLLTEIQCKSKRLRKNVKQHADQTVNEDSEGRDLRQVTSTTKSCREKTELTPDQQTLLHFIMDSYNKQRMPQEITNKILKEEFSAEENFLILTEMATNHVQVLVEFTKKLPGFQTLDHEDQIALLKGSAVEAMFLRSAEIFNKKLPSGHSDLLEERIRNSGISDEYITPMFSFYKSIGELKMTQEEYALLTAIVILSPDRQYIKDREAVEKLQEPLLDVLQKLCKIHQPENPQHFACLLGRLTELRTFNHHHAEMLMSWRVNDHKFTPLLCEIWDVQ
# Procedure, shortened: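 FXR-UAS-bla HEK 293T cells carrying a UAS-driven beta-lactamase reporter were plated for 5 h at 37C/5% CO2, then exposed to DMSO-dissolved Tox21 10K compounds for 16 h at 37C. A LiveBLAzer B/G FRET substrate was loaded for 2 h at room temperature before fluorescence reading.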
# [17] = qHTS assay for small molecule agonists of the antioxidant response element (ARE) signaling pathway (AID 743202; active = well fitted activation curve with a large enough effect in the signal ratio in the repeat runs, not every such curve was filed as active; the % refers to the signal ratio)
# Procedure, shortened: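 Beta-lactamase reporter activity, read as fluorescence intensity, reflects ARE/Nrf2 pathway induction in HepG2 cells after 16 h compound exposure at 37 C; substrate loading was 2 h at room temperature.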
# [18] = target: Peroxisome proliferator-activated receptor gamma (Homo sapiens) (UniProt P37231); assay: qHTS assay to identify small molecule antagonists of the peroxisome proliferator-activated receptor gamma (PPARg) signaling pathway (AID 743191; calls by dose curve; note: potency is the fitted concentration of half-maximal effect; nearly all actives have a fitted effect of over 30% in size)
# Procedure, shortened: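 Beta-lactamase reporter under UAS control in HEK293H PPARg-bla cells; compound treatment 17 h at 37C. Read-out: fluorescence intensity after 1 h room-temperature incubation with LiveBLAzer B/G FRET substrate.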
# [19] = target: Bile acid receptor (Homo sapiens) (UniProt Q96RI1); assay: qHTS assay to identify small molecule antagonists of the farnesoid-X-receptor (FXR) signaling pathway (AID 743217; active = well fitted inhibition curve with a large enough effect in the signal ratio in the repeat runs, not every such curve was filed as active; the % refers to the signal ratio; note: potency is the fitted concentration of half-maximal effect)
# Procedure, shortened: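 Antagonist mode: chenodeoxycholic acid at 50 uM final stimulates a UAS-driven beta-lactamase reporter in HEK 293T FXR-bla cells during 16 h, 37C compound exposure. Read-out is FRET substrate fluorescence after 2 h at room temperature.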
# [20] = target: Vitamin D3 receptor (Homo sapiens) (UniProt P11473); assay: qHTS assay to identify small molecule agonists of the vitamin D receptor (VDR) signaling pathway (AID 743222; calls by dose curve)
# Procedure, shortened: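 Agonist mode, beta-lactamase reporter: fluorescence from LiveBLAzer B/G FRET substrate (2 h, room temperature) read after 16 h compound treatment at 37 C of VDR-bla cells, which were pre-incubated 4 h after seeding.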
compound,measurement,setting,value
COc1cccc(O)c1O,Potency,[1],31.8 µM (active)
same,Potency,[2],inactive
same,Potency,[3],inactive
same,Potency,[4],inactive
same,Potency,[5],inactive
same,Potency,[6],inactive
same,Potency,[7],inactive
same,Potency,[8],inactive
same,Potency,[9],inactive
same,Potency,[10],inactive
CC/C(=C(\c1ccccc1)c1ccc(OCCN(C)C)cc1)c1ccccc1,Potency,[11],27.3 µM (active) [middle of 5 runs]
same,Potency,[1],inactive
same,Potency,[12],inactive and 61.6 µM (active)
same,Potency,[3],19.5 µM (active) and 27.3 µM (active) and 26.6 µM (active)
same,Potency,[13],inactive and 35 µM (active) and 43.6 µM (active)
same,outcome,[14],inactive
same,Potency,[6],54.9 µM (active) and 17.5 µM (active)
Nc1ccc(O)c([N+](=O)[O-])c1,Potency,[1],43.3 µM (active)
same,Potency,[15],inactive
same,outcome,[14],inactive
same,Potency,[4],inactive
same,Potency,[5],inactive
same,Potency,[6],inactive
NC(=O)n1c(O)c(C(=O)c2cccs2)c2cc(Cl)ccc21,Potency,[11],inactive
same,Potency,[1],23.7 µM (active)
same,Potency,[12],inactive
same,outcome,[14],inactive
same,Potency,[4],inactive
same,Potency,[8],inactive
same,outcome,[16],inactive
same,Potency,[9],inactive
CN(C)CCOC(c1ccccc1)c1ccccc1,Potency,[11],inactive
same,Potency,[12],inactive
same,Potency,[2],inactive
same,Potency,[17],inactive
same,Potency,[3],inactive
same,Potency,[13],inactive
same,outcome,[14],inactive
same,Potency,[4],inactive
same,Potency,[6],inactive
same,Potency,[8],inactive
CN[C@H]1CC[C@@H](c2ccc(Cl)c(Cl)c2)c2ccccc21,Potency,[1],inactive
same,Potency,[12],inactive
same,Potency,[3],18.8 µM (active)
same,Potency,[4],21.1 µM (active)
same,Potency,[6],23.7 µM (active)
same,Potency,[8],23.7 µM (active)
Nc1ccc([N+](=O)[O-])cc1O,Potency,[11],24.3 µM (active)
same,Potency,[1],13.7 µM (active)
same,Potency,[12],38.6 µM (active)
same,Potency,[3],inactive
same,Potency,[13],inactive
same,outcome,[14],inactive
same,Potency,[4],inactive
CN1CCc2cccc3c2[C@H]1Cc1ccc(O)c(O)c1-3,Potency,[11],29.8 µM (active) and 24.6 µM (active) and 20.4 µM (active)
same,Potency,[12],inactive and 61.8 µM (active)
same,Potency,[15],inactive
same,Potency,[18],6.49 µM (active)
same,Potency,[2],44.1 µM (active) and 3.65 µM (active)
same,Potency,[3],49.1 µM (active) and 5.74 µM (active)
same,Potency,[13],inactive
same,Potency,[4],49.5 µM (active) and 10.3 µM (active) and 21.1 µM (active)
same,Potency,[5],inactive
same,Potency,[6],49.5 µM (active) and 18.3 µM (active)
same,Potency,[7],55.5 µM (active) and 10.3 µM (active)
same,Potency,[19],39.3 µM (active) and 18.3 µM (active)
same,outcome,[16],inactive
same,Potency,[9],44.1 µM (active) and inactive
same,Potency,[20],inactive
same,Potency,[10],inactive
